This is part of a sample that, as a whole, favours compounds with a hit. Of some 79,000 tested, about 15% had one in any assay. The source made the active and inactive calls. Cut-off read from the data, not from the text of the source: active = growth inhibition above about 70%; inactive = the rest. Where a SMILES comes first, the peptide text is derived from it. The star is where a group is joined. Cbz = O=C(OCc1ccccc1)*
Tests used:
[1] = NCI Yeast Anticancer Drug Screen. Data for the rad50 strain (AID 155);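 note: 0% = growth of vehicle-only cultures of the same strain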; settings: S. cerevisiae rad50 strain growth inhibition; at 50.0 µM; hits give high values
Outline: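 Readout: growth inhibition relative to vehicle-treated cultures. Compound exposure was carried out in a genetically defined yeast strain deficient in DNA damage repair.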

[2] = NCI Yeast Anticancer Drug Screen. Data for the mec2-1 strain (AID 157); settings: S. cerevisiae mec2-1 strain, at 50.0 µM, hits give high values
Outline: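 mec2-1 yeast strain, carrying an alteration in DNA damage repair or cell cycle control, was exposed to compounds; growth inhibition was measured relative to vehicle-treated controls.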

[3] = NCI Yeast Anticancer Drug Screen. Data for the sgs1 mgt1 strain (AID 161);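 note: 0% = growth of cultures given vehicle only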; settings: S. cerevisiae sgs1 mgt1 strain, at 50.0 µM, hits give high values
Outline: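 Growth of a repair-deficient yeast mutant was monitored after compound treatment and expressed as inhibition relative to vehicle-treated cultures.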

[4] = NCI Yeast Anticancer Drug Screen. Data for the cln2 rad14 strain (AID 165);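 note: 0% = growth equal to vehicle treated cultures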; settings: S. cerevisiae cln2 rad14 strain, at 50.0 µM, hits give high values
Outline: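 Yeast carrying cln2 and rad14 alterations (cell cycle control and DNA damage repair) were exposed to compounds. Growth inhibition was measured against vehicle-treated controls.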

[5] = NCI Yeast Anticancer Drug Screen. Data for the bub3 strain (AID 167); settings: S. cerevisiae bub3 mutant strain, at 50.0 µM, hits give high values
Outline: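 Readout: yeast growth inhibition, expressed relative to vehicle-only wells. The test organism is a mutant strain from a panel with lesions in DNA repair or checkpoint genes.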

[6] = NCI Yeast Anticancer Drug Screen. Data for the mlh1 rad18 strain (AID 175); settings: S. cerevisiae mlh1 rad18 strain growth inhibition; at 50.0 µM; hits give high values
Outline: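 Growth inhibition of the yeast strain was measured after compound exposure and expressed relative to vehicle-treated controls. The strain carries defined defects in DNA damage repair.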

Measured: growth inhibition

O=C1OCc2c1cc1cc3c(cc1c2-c1ccc2c(c1)OCO2)OCO3
inactive: [1] 2.1% | [2] -36.1% | [3] 3.4% | [4] 4.8% | [5] -19.2% | [6] 3.85%

O=C(O)c1cc(=O)[nH]c(SCc2ccccc2)n1
inactive: [1] -9.7% | [2] -20.1% | [3] -28.5% | [4] -30.2% | [5] -20.8% | [6] -5.35%

COc1cc(C2C(Cl)C(=O)N2n2cnc3ccccc3c2=O)ccc1O (centres undefined)
inactive: [1] -22.7% | [2] 3.3% | [3] -11.2% | [4] 12.8% | [5] -10.2% | [6] -11.8%

CCC(C)OC(=S)S.[Ag] (centres undefined)
inactive: [1] 5.25% | [2] -7.2% | [3] 0.7% | [4] -9.4% | [5] -1.85% | [6] 10.7%

CCOc1ccccc1NC(=O)CC1Sc2ccccc2NC1=O (centres undefined)
inactive: [1] 24.5% | [2] -14.7% | [3] 15.3% | [4] 2.55% | [5] 3.85% | [6] 21.5%

Cc1ccc(NC(=S)NCC2CCCO2)cc1C (centres undefined)
inactive: [1] 9% | [2] 7.2% | [3] 10.6% | [4] 8.85% | [5] 19.4% | [6] 14.7%

COc1ccc(N(Cc2ccc(C)o2)C(=S)Nc2ccccc2)cc1
inactive: [1] -3.6% | [2] -5.4% | [3] 9.7% | [4] 8.9% | [5] 36% | [6] 7.05%

CC(C)CCN(C=O)c1ccccc1
inactive: [1] 1.7% | [2] 0.7% | [3] 8.05% | [4] 5.5% | [5] -9.5% | [6] 2.15%

CCCCCCCc1ccccc1
inactive: [1] -13.1% | [2] -14.7% | [3] -19.6% | [4] 3.95% | [5] 20.2% | [6] -6.5%

CCCCCCCCCCCCCC(N)=O
inactive: [1] -30.8% | [2] -46.5% | [3] -18.2% | [4] 4.85% | [5] -28.7% | [6] -18%

CCCCNc1nc(NC2OCC(OC(C)=O)C(OC(C)=O)C2OC(C)=O)c(N=O)c(=O)n1C (centres undefined)
inactive: [1] -4% | [2] -21.4% | [3] -4.3% | [4] -28.4% | [5] -12.5% | [6] -2.9%

COc1cc(Cl)ccc1NC(=O)Oc1ccc2ccccc2c1
inactive: [1] 11.8% | [2] 14.2% | [3] 13% | [4] 9.2% | [5] 14.4% | [6] 9.4%

CS(=O)(=O)N1CCCN(S(C)(=O)=O)COC1
inactive: [1] 6.2% | [2] -6.65% | [3] -8.75% | [4] -2.45% | [5] 13.4% | [6] -0.35%

CC1(c2ccccc2)CCCCC1OC(N)=O (centres undefined)
inactive: [1] 4.3% | [2] -21.9% | [3] -13.9% | [4] 27.5% | [5] 7.2% | [6] -5.15%

Cc1nc2ccccc2nc1CC(=O)c1ccccc1
inactive: [1] 43.3% | [2] 15.3% | [3] 48% | [4] 18.5% | [5] 54.4% | [6] 43.5%

O=C(c1cccs1)c1cccs1
inactive: [1] -6.4% | [2] -12.9% | [3] -17.6% | [4] -67% | [5] 8.3% | [6] -8.45%

CSC(SC)C(OC(C)=O)C(OC(C)=O)C(OC(C)=O)C(COC(C)=O)OC(C)=O (centres undefined)
inactive: [1] -11.7% | [2] 11.4% | [3] 3.15% | [4] -30.9% | [5] 2.3% | [6] 3.85%

CCN(CC)n1c(N)nc2c1c(=O)n(C)c(=O)n2C
inactive: [1] -9.05% | [2] -6.65% | [3] 2.95% | [4] -24.6% | [5] 9.65% | [6] 13.3%

O=[N+]([O-])c1ccc(/C(CBr)=N/N2CCCCC2)cc1
inactive: [1] -19.6% | [2] -24.9% | [3] -4.6% | [4] 3.55% | [5] -9.65% | [6] -13.6%

O=C(N/N=C/c1ccc(Br)cc1)N/N=C/c1ccc(Br)cc1
inactive: [1] -13.5% | [2] -15.7% | [3] -6.45% | [4] 11.4% | [5] -5.05% | [6] -12.8%

CN=C1NC(C)(C)C2CCC(C)(CC2)S1
inactive: [1] 8.35% | [2] 14.9% | [3] -4.3% | [4] -71.3% | [5] 2.85% | [6] 14.7%

c1ccc(C2CCOCO2)cc1 (centres undefined)
inactive: [1] 14.4% | [2] 15.7% | [3] 15.8% | [4] 12.2% | [5] 5.7% | [6] 24.2%

Cc1cccc(C)c1NC(=O)Nc1cccc(C#N)c1
inactive: [1] -0.3% | [2] -10.8% | [3] 7.35% | [4] 15.3% | [5] -0.55% | [6] 17.4%

c1ccc(-c2cc3nncc(-c4ccccc4)n3n2)cc1
inactive: [1] -14.9% | [2] -9.95% | [3] -7.65% | [4] 13.9% | [5] 13.3% | [6] 3.55%

O=C(/C=C\c1ccccc1)OCc1ccccc1CN1CCCCC1
inactive: [1] 15.7% | [2] 11.7% | [3] 17.2% | [4] 14.6% | [5] 10.4% | [6] 12.8%

CC1COC2(CCCCC2)O1 (centres undefined)
inactive: [1] -25.2% | [2] -3.45% | [3] -44.1% | [4] -37% | [5] -14.8% | [6] -26.1%

Cc1ccc(C2=C(Cl)C(=O)C(c3ccc(C)cc3)=C(Cl)C2=O)cc1
inactive: [1] -15.8% | [2] 10.3% | [3] -13.8% | [4] -3.95% | [5] -57.5% | [6] -14.4%

CCCCc1c2c(nc3c1CCC/C3=C\c1ccccc1)/C(=C/c1ccccc1)CCC2
inactive: [1] -5.05% | [2] 16.9% | [3] -1.3% | [4] 9.7% | [5] -0.55% | [6] 22.3%

CN(CN(C)N=Nc1ccc(Br)cc1)CN(C)N=Nc1ccc(Br)cc1
inactive: [1] -0.7% | [2] 19.6% | [3] 4.45% | [4] 23.2% | [5] 5.1% | [6] 15%

Cn1c(=O)n2c(-c3ccccc3)c(-c3ccccc3)n2c1=O
inactive: [1] 6.85% | [2] -19.6% | [3] -23.8% | [4] 0.5% | [5] -25.9% | [6] -28.9%

O=CNCC1(c2ccccc2)CCN(Cc2ccccc2)CC1
inactive: [1] -2.4% | [2] -23.8% | [3] 3.4% | [4] 2.05% | [5] 3.55% | [6] 8.45%

O=C1NCC(c2ccccc2)(C2CC2)O1 (centres undefined)
inactive: [1] 7.85% | [2] 6.65% | [3] -13.3% | [4] -44.6% | [5] 5.1% | [6] -27.1%

O=S1(=O)C=C(Br)CO1
inactive: [1] -4.65% | [2] 1.75% | [3] -2.5% | [4] -17.4% | [5] -20.6% | [6] -15.7%

COc1ccc(C(=O)O[C@@H]2CCN3CC[C@H](C)[C@H]23)cc1
inactive: [1] 7.4% | [2] -22.5% | [3] 7.3% | [4] 12.7% | [5] -6.35% | [6] -74.8%

Cc1ccc(S(=O)(=O)OI(O)CC(F)(F)F)cc1
inactive: [1] -39.1% | [2] 15.5% | [3] -2.5% | [4] -2.05% | [5] 6.5% | [6] 25.9%

CCCCCCCCSc1nc2ccc(N=Cc3ccccc3O)cc2s1
inactive: [2] 31.7% | [4] 53.6% | [5] 21.7% | [6] 36.1%
active: [1] 75% | [3] 73.3%

O=C(c1ccccc1)c1cc(Br)c2cccc3c2c1CC3
inactive: [1] 11.6% | [2] -7.6% | [3] -1.5% | [4] 14.3% | [5] 20.4% | [6] -3%

COc1c2c(cc3nc4ccccc4nc13)CCC(C(C)(C)O)C2 (centres undefined)
inactive: [1] 17.9% | [2] -10.2% | [3] -3.45% | [4] 3.9% | [5] -0.7% | [6] 6.3%

CC(C)CC(NC(=O)C(CO)NC(=O)OCc1ccccc1)C(=O)NC(Cc1ccc(O)cc1)C(N)=O (stereo not drawn) (Cbz-Ser-Leu-Tyr-NH2; configuration not given here)
inactive: [1] 47.5% | [2] -8.05% | [3] 27.6% | [4] 4.9% | [5] 3.95% | [6] 13.7%

From PubChem BioAssay (NCI)
